The supplement of paper PMC12282887
± gives the standard deviation of the averaged measurements.

Assays:
Test in all cases: promoter activity interaction Z-score (Lux/OD deviation from empty-vector control); higher = stronger promoter induction by the compound
[1] = system: E. coli BW25113 acrABp lux reporter
Method in brief: (§1)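 E. coli BW25113, as wild type or one of three single-gene deletion strains, carried low-copy luxCDABE promoter reporters and grew in 40 µl LB Lennox in 384-well plates at 37°C, with OD600 and luminescence read every 30 min for 12 h. Each compound was run at four 1:2 dilutions in biological duplicates, integration spanned 0–8 h for wild type and 1–9 h for deletion strains, and wells under 10% of the median growth value were dropped. The score is the Z-transformed residual of growth-normalised luminescence fitted against a control.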

[2] = system: E. coli BW25113 marRABp lux reporter
Method in brief: as §1

[3] = system: E. coli BW25113 micFp lux reporter
Method in brief: as §1

[4] = system: E. coli BW25113 ompFp lux reporter
Method in brief: as §1

[5] = system: E. coli BW25113 robp lux reporter
Method in brief: as §1

[6] = system: E. coli BW25113 soxSp lux reporter
Method in brief: as §1

[7] = system: E. coli BW25113 tolCp lux reporter
Method in brief: as §1

[8] = 24.3 µg/ml, genetic background: wild type
[9] = 24.3 µg/ml, genetic background: ΔmarA
[10] = 24.3 µg/ml, genetic background: Δrob
[11] = 24.3 µg/ml, genetic background: ΔsoxS
[12] = 48.5 µg/ml, genetic background: wild type
[13] = 48.5 µg/ml, genetic background: ΔmarA
[14] = 48.5 µg/ml, genetic background: Δrob
[15] = 48.5 µg/ml, genetic background: ΔsoxS
[16] = 97.1 µg/ml, genetic background: wild type
[17] = 97.1 µg/ml, genetic background: ΔmarA
[18] = 97.1 µg/ml, genetic background: Δrob
[19] = 97.1 µg/ml, genetic background: ΔsoxS
[20] = 194.2 µg/ml, genetic background: wild type
[21] = 194.2 µg/ml, genetic background: ΔmarA
[22] = 194.2 µg/ml, genetic background: Δrob
[23] = 194.2 µg/ml, genetic background: ΔsoxS

Q: What does the source list for `Cn1c(=O)c2c(ncn2C)n(C)c1=O` [Caffeine]?
A: promoter activity interaction Z-score [1, 8]: -0.0906 ± 0.17; promoter activity interaction Z-score [1, 9]: 1.25 ± 2.5; promoter activity interaction Z-score [1, 10]: 0.229 ± 0.12; promoter activity interaction Z-score [1, 11]: 0.234 ± 0.23; promoter activity interaction Z-score [1, 12]: 0.0551 ± 0.06; promoter activity interaction Z-score [1, 13]: 0.244 ± 1.1; promoter activity interaction Z-score [1, 14]: 0.254 ± 0.35; promoter activity interaction Z-score [1, 15]: 0.3 ± 0.18; promoter activity interaction Z-score [1, 16]: 0.0174 ± 0.31; promoter activity interaction Z-score [1, 17]: 0.17 ± 0.29; promoter activity interaction Z-score [1, 18]: 0.132 ± 0.014; promoter activity interaction Z-score [1, 19]: 0.864 ± 1; promoter activity interaction Z-score [1, 20]: 0.303 ± 0.24; promoter activity interaction Z-score [1, 21]: -0.0252 ± 0.29; promoter activity interaction Z-score [1, 22]: 0.0753 ± 0.22; promoter activity interaction Z-score [1, 23]: 0.762 ± 0.37; promoter activity interaction Z-score [2, 8]: 0.925 ± 0.19; promoter activity interaction Z-score [2, 9]: 1.52 ± 0.3; promoter activity interaction Z-score [2, 10]: 0.0874 ± 0.094; promoter activity interaction Z-score [2, 11]: 0.874 ± 0.41; promoter activity interaction Z-score [2, 12]: 1.58 ± 0.15; promoter activity interaction Z-score [2, 13]: 1.47 ± 0.32; promoter activity interaction Z-score [2, 14]: -0.0293 ± 0.12; promoter activity interaction Z-score [2, 15]: 1.28 ± 0.27; promoter activity interaction Z-score [2, 16]: 1.63 ± 0.018; promoter activity interaction Z-score [2, 17]: 2.83 ± 0.69; promoter activity interaction Z-score [2, 18]: 0.0326 ± 0.04; promoter activity interaction Z-score [2, 19]: 1.55 ± 0.65; promoter activity interaction Z-score [2, 20]: 3.65 ± 0.97; promoter activity interaction Z-score [2, 21]: 4.03 ± 0.93; promoter activity interaction Z-score [2, 22]: 0.103 ± 0.13; promoter activity interaction Z-score [2, 23]: 2.91 ± 1.6; promoter activity interaction Z-score [3, 8]: 1.28 ± 0.39; promoter activity interaction Z-score [3, 9]: 1.01 ± 0.13; promoter activity interaction Z-score [3, 10]: 0.0768 ± 0.058; promoter activity interaction Z-score [3, 11]: 1.65 ± 0.72; promoter activity interaction Z-score [3, 12]: 2.71 ± 0.15; promoter activity interaction Z-score [3, 13]: 1.72 ± 0.17; promoter activity interaction Z-score [3, 14]: -0.0682 ± 0.092; promoter activity interaction Z-score [3, 15]: 2.27 ± 0.1; promoter activity interaction Z-score [3, 16]: 3.93 ± 0.29; promoter activity interaction Z-score [3, 17]: 3.13 ± 0.049; promoter activity interaction Z-score [3, 18]: -0.0129 ± 0.082; promoter activity interaction Z-score [3, 19]: 4.2 ± 0.47; promoter activity interaction Z-score [3, 20]: 9.84 ± 0.76; promoter activity interaction Z-score [3, 21]: 6.96 ± 1.9; promoter activity interaction Z-score [3, 22]: 0.216 ± 0.022; promoter activity interaction Z-score [3, 23]: 9.87 ± 0.2; promoter activity interaction Z-score [4, 8]: 0.171 ± 0.69; promoter activity interaction Z-score [4, 9]: 0.0413 ± 0.047; promoter activity interaction Z-score [4, 10]: 0.636 ± 0.1; promoter activity interaction Z-score [4, 11]: 0.0579 ± 0.15; promoter activity interaction Z-score [4, 12]: 0.648 ± 0.61; promoter activity interaction Z-score [4, 13]: 0.121 ± 0.51; promoter activity interaction Z-score [4, 14]: -0.106 ± 0.46; promoter activity interaction Z-score [4, 15]: -0.0276 ± 0.3; promoter activity interaction Z-score [4, 16]: -0.351 ± 0.49; promoter activity interaction Z-score [4, 17]: 0.00292 ± 0.16; promoter activity interaction Z-score [4, 18]: -0.133 ± 0.69; promoter activity interaction Z-score [4, 19]: 0.291 ± 0.42; promoter activity interaction Z-score [4, 20]: 0.651 ± 0.51; promoter activity interaction Z-score [4, 21]: 0.268 ± 0.19; promoter activity interaction Z-score [4, 22]: 0.227 ± 0.64; promoter activity interaction Z-score [4, 23]: 0.245 ± 0.21; promoter activity interaction Z-score [5, 8]: 0.0869 ± 0.41; promoter activity interaction Z-score [5, 9]: 1.13 ± 1.2; promoter activity interaction Z-score [5, 10]: 0.442 ± 0.56; promoter activity interaction Z-score [5, 11]: 1.35 ± 0.27; promoter activity interaction Z-score [5, 12]: 1.03 ± 0.53; promoter activity interaction Z-score [5, 13]: -0.488 ± 0.27; promoter activity interaction Z-score [5, 14]: 0.545 ± 0.89; promoter activity interaction Z-score [5, 15]: 1.19 ± 0.12; promoter activity interaction Z-score [5, 16]: -0.142 ± 0.26; promoter activity interaction Z-score [5, 17]: -0.194 ± 0.34; promoter activity interaction Z-score [5, 18]: -0.0955 ± 0.42; promoter activity interaction Z-score [5, 19]: -0.0533 ± 0.92; promoter activity interaction Z-score [5, 20]: -0.121 ± 0.73; promoter activity interaction Z-score [5, 21]: -0.257 ± 0.088; promoter activity interaction Z-score [5, 22]: 0.111 ± 1.4; promoter activity interaction Z-score [5, 23]: -1.19 ± 0.4; promoter activity interaction Z-score [6, 8]: -0.0276 ± 0.14; promoter activity interaction Z-score [6, 9]: 0.29 ± 0.3; promoter activity interaction Z-score [6, 10]: 0.512 ± 0.15; promoter activity interaction Z-score [6, 11]: -0.000875 ± 0.083; promoter activity interaction Z-score [6, 12]: 0.149 ± 0.051; promoter activity interaction Z-score [6, 13]: 0.331 ± 0.32; promoter activity interaction Z-score [6, 14]: 0.0369 ± 0.011; promoter activity interaction Z-score [6, 15]: 0.0413 ± 0.11; promoter activity interaction Z-score [6, 16]: 0.0939 ± 0.035; promoter activity interaction Z-score [6, 17]: 0.405 ± 0.044; promoter activity interaction Z-score [6, 18]: 0.395 ± 0.12; promoter activity interaction Z-score [6, 19]: 0.167 ± 0.44; promoter activity interaction Z-score [6, 20]: 0.212 ± 0.044; promoter activity interaction Z-score [6, 21]: 0.529 ± 0.026; promoter activity interaction Z-score [6, 22]: 0.257 ± 0.16; promoter activity interaction Z-score [6, 23]: 0.6 ± 0.85; promoter activity interaction Z-score [7, 8]: -0.298 ± 0.42; promoter activity interaction Z-score [7, 9]: 0.922 ± 0.83; promoter activity interaction Z-score [7, 10]: -0.0951 ± 0.85; promoter activity interaction Z-score [7, 11]: 0.425 ± 0.39; promoter activity interaction Z-score [7, 12]: 0.642 ± 1.2; promoter activity interaction Z-score [7, 13]: 0.724 ± 0.083; promoter activity interaction Z-score [7, 14]: -0.684 ± 0.056; promoter activity interaction Z-score [7, 15]: 0.896 ± 0.56; promoter activity interaction Z-score [7, 16]: 0.921 ± 0.51; promoter activity interaction Z-score [7, 17]: 0.55 ± 0.57; promoter activity interaction Z-score [7, 18]: -0.368 ± 0.11; promoter activity interaction Z-score [7, 19]: 1.64 ± 0.38; promoter activity interaction Z-score [7, 20]: 1.37 ± 0.41; promoter activity interaction Z-score [7, 21]: 1.61 ± 1.5; promoter activity interaction Z-score [7, 22]: 0.892 ± 0.67; promoter activity interaction Z-score [7, 23]: 0.579 ± 1
